# Screens as filed in PubChem.
# GDH-TPI counter-1: inhibits GDH-TPI coupling enzymes, artifact for Mtb FBA screen | AID 588335 | inhibition, % at 4.8 µM | 1.2% of 360,000 active | GDH-TPI coupled enzyme counterscreen, NADH absorbance; in the data active = inhibition above about 30%;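 note: 0% = DMSO wells and 100% = wells lacking the enzyme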
# Rv3671c protease: inhibitors of M. tuberculosis serine protease Rv3671c; P9WHR9; inhibition, % at 5.96 µM; 0.048% of 320,000 active; in the data active = inhibition above about 38%;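 note: extracellular domain of Rv3671c used as enzyme; 0% = enzyme with DMSO and 100% = no enzyme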
# Mtb FBA inh: inhibitors of M. tuberculosis fructose-bisphosphate aldolase; P9WQA3; purified M. tuberculosis FBA, fluorescence read-out; inhibition, % at 1 µM; 2.3% of 360,000 active;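 note: 0% = vehicle and 100% = reference inhibitor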
# Target sequence (P9WQA3 whole entry, looked up): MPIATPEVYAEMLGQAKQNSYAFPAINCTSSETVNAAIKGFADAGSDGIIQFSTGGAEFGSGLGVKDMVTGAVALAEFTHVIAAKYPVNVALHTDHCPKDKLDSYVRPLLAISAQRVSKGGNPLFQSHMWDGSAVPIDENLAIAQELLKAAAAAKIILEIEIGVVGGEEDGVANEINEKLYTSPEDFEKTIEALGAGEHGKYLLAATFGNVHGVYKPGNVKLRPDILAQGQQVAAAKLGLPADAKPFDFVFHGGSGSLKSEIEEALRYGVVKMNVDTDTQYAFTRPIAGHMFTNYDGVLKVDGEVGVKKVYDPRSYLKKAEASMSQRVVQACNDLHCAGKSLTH
# FadD28 FP inh: blocks FadD28 binding to the bisubstrate probe; fluorescence polarization; inhibition, % at 12.5 µM; 0.22% of 360,000 active; in the data active = inhibition above about 8.5%, passing the limit was not always enough
# Mtb BioA inh: inhibitors of Mycobacterium tuberculosis BioA enzyme; inhibition, % at 9.99 µM; purified M. tuberculosis BioA enzyme, plate reader; 0.096% of 360,000 active; in the data active = inhibition above about 40%
# Mtb FBA confirm: confirmation of M. tuberculosis fructose-bisphosphate aldolase inhibitors | purified M. tuberculosis FBA, fluorescence read-out | inhibition, % at 1 µM | shares compounds with Mtb FBA inh | 78% of 5,600 active;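 note: 0% = vehicle wells and 100% = reference inhibitor wells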
# GDH-TPI counter-2: GDH-TPI inhibition counter-screen for FBA inhibitors. shares compounds with Mtb FBA inh. AID 652141. inhibition, % at 1 µM. GDH-TPI coupled enzyme counterscreen, fluorescence. 81% of 5,600 active; in the data active = inhibition above about 10%
# The depositor's hits bear a star; x = no result shown; + = active, no number. Hits are enriched below; roughly 3% of the tested compounds scored in any of these assays. Cut-off read from the data, not from the text of the source, unless noted: active = inhibition above about 27%; inactive = the rest.
SMILES,GDH-TPI counter-1,Rv3671c protease,Mtb FBA inh,FadD28 FP inh,Mtb BioA inh,Mtb FBA confirm,GDH-TPI counter-2
O=C(C[C@H]1CC[C@@H]2[C@H](COC[C@@H](O)CN2C(=O)c2cccnc2)O1)NC1Cc2ccccc2C1,x,x,x,x,-1.1,x,x
COC(=O)c1ccc(C#Cc2ccccc2)o1,2.9,2.1,57.8*,0.2,-1.9,49.2*,57.1*
CC(C)NC(=O)N[C@H]1CC[C@@H](CC(=O)NCCCN(C)C)O[C@H]1CO,x,x,x,x,-0.7,x,x
COc1ccc(C2CC(c3cccs3)=NN2S(=O)(=O)c2ccc(C)cc2)cc1 (stereo unspecified),9.1,0.6,0.2,-2.1,2.9,x,x
COc1ccc(-c2ccc([C@@H]3[C@H](C#N)N(C(=O)NC4CCCCC4)[C@H]3CO)cc2)cc1,x,x,x,x,0.1,x,x
COc1cccc(Nc2ccc(C(=O)O)cc2N)c1,15.2,-10.5,61.9*,x,5.7,49.1*,49.0*
CC(C)(C)OC(=O)NCCCCCNC(=O)c1ncn2c1c(=O)[nH]c1ccccc12,-2.8,x,86.6*,-5.5,-1.6,42.5*,34.0*
CO[C@@H]1CN(C)C(=O)c2ccc(NC(=O)Nc3ccccc3)cc2OC[C@H](C)N(C(=O)Nc2c(C)noc2C)C[C@@H]1C,x,x,x,x,-0.2,x,x
Cc1c(CCC(=O)O)c(=O)oc2cc(OCc3ccccc3Br)ccc12,9.0,-2.5,61.0*,-0.3,1.3,99.2*,68.6*
CCOc1cc(-c2cc(-c3ccc(N)cc3)nc(N)c2C#N)ccc1O,29.4,3.6,29.3*,3.4,-0.6,51.9*,44.8*
CCOC(=O)c1cn2nc(Oc3ccc(C#N)cc3)ccc2n1,7.3,3.7,96.3*,-1.1,x,2.8,-1.2
CC(=O)N1[C@H](CO)[C@@H](c2ccccc2)[C@@H]1CN(C)C(=O)CN1CCOCC1,x,x,x,x,-2.1,x,x
CCCCn1c(=O)nc2n(-c3ccccc3)c3ccccc3cc-2c1=O,10.4,-4.9,45.6*,-2.4,1.0,122.5*,98.0*
Fc1cccc(CCNCc2ccccn2)c1,-7.5,-6.7,29.8*,0.5,0.7,86.6*,81.6*
Cc1ccc(-c2csc3nc4cc(C(=O)NC5CCC(O)CC5)ccc4c(=O)n23)cc1 (stereo unspecified),5.7,-10.3,30.2*,-2.2,3.9,0.1,-1.5
CC1=C(C(=O)OC(C)C)C(c2cccnc2)C2=C(CC(C)(C)CC2=O)N1 (stereo unspecified),13.4,-8.3,79.2*,-10.1,0.7,30.9*,38.1*
CCN(CC)c1ccc2cc(-c3nnc(-c4ccccc4)o3)c(=O)oc2c1,-3.9,-2.9,33.6*,-1.8,-19.5,145.8*,104.7*
COc1ccc2oc(C(=O)NCCN3CCOCC3)c(C)c2c1OC,11.0,-1.9,101.9*,-1.3,-1.6,+,186.4*
Cc1ccc(-n2nc(C)c3c2NC2=C(C(=O)CC(C)(C)C2)C3c2ccccc2OCC(=O)O)cc1 (stereo unspecified),3.8,1.9,36.9*,-1.6,x,194.2*,129.4*
N#Cc1c(C#N)c(-c2ccccc2)n(-c2ccccc2)c1N,-4.8,-2.8,26.9,0.4,x,x,x
COC(=O)c1[nH]c2ccccc2c1NC(=O)CN1CCCCCC1,4.3,-6.1,4.7,-2.0,2.7,x,x
O=C(C[C@H]1CC[C@@H]2[C@H](COC[C@H](O)CN2Cc2nccs2)O1)NCc1ccc(F)cc1,x,x,x,x,-2.0,x,x
Cc1cccc(S(=O)(=O)c2c(N)n(Cc3ccco3)c3nc4ccccc4nc23)c1,7.2,-21.2,101.2*,-12.6,-2.7,75.6*,61.2*
CCOC(=O)c1nc(-c2ccccc2)oc1N1CCOCC1,3.6,-3.1,97.2*,-0.7,x,119.5*,94.6*
Oc1c(C(Nc2cccc(C(F)(F)F)c2)c2ccncc2)ccc2cccnc12 (stereo unspecified),18.3,14.5,-3.2,-0.7,x,x,x
COc1ccc(-c2cc(C(=O)OCC(=O)c3ccc(C)c([N+](=O)[O-])c3)c3ccccc3n2)cc1,8.2,-3.6,5.8,-3.3,-0.6,x,x
CCCCc1cc(=O)oc2cc(C)cc(OC(C)C(=O)NCc3cccnc3)c12 (stereo unspecified),-4.7,-0.3,55.8*,-1.6,0.4,55.3*,43.2*
O=C(C[C@@H]1CC[C@H](NC(=O)Nc2ccc3c(c2)OCO3)[C@H](CO)O1)NCc1ccc(F)cc1,x,x,x,x,-3.3,x,x
C[C@@H]1CCCCO[C@H](CN(C)S(=O)(=O)c2ccc(F)cc2)[C@H](C)CN([C@@H](C)CO)C(=O)c2cc(NC(=O)CCCN(C)C)ccc2O1,x,x,x,x,-0.7,x,x
